# L3MBTL1 block: blocks human L3MBTL1; Q9Y468; AlphaScreen L3MBTL1–H3K9me1 peptide binding; Potency, µM (top dose mostly 57.1 µM), without a hit: at the top dose activity, negative = inhibition, actives largely listed as inhibitors; 230,000 tested, 0.66% active; AID 485360; further: on the % scale 0 is the no-effect control and ±100 the full control effect; nearly all actives have a fitted effect of over 60% in size
#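 L3MBTL1 50 nM + b-AHA-H3(1-15)K9me1 75 nM, 30 min RT; compound added, 30 min RT; streptavidin donor/Ni-chelate acceptor beads 10 ug/mL each final, 30 min RT dark; AlphaScreen read.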
# G9a inh: inhibitors of human histone lysine methyltransferase G9a | AID 504332 | 350,000 tested, 8.8% active | Potency, µM (titrated, usually from 102 µM), without a hit: top-dose activity, negative = inhibition, usual class: inhibitors | G9a H3K9 monomethylation, AlphaScreen, 2 h; further: on the % scale 0 is the no-effect control and ±100 the full control effect; nearly all actives have a fitted effect of over 75% in size
# Target sequence (Q96KQ7 913-1193 limits assumed): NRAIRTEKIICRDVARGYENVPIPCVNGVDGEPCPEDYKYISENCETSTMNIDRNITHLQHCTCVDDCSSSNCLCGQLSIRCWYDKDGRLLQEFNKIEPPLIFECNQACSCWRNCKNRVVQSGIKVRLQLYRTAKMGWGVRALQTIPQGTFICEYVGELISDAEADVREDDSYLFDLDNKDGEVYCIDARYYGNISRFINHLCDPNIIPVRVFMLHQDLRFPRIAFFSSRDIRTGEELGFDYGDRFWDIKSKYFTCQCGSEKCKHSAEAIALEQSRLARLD
#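 Signal arises when biotinylated H3K9 peptide, once monomethylated, bridges streptavidin donor and antibody-captured acceptor beads. Enzyme at 20 nM was preincubated 15 min with test compounds; peptide 500 nM and SAM 20 uM then reacted for 2 h.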
# BAZ2B inh: BAZ2B (human) inhibition. Q9UIF8. AlphaScreen BAZ2B-H3K14Ac peptide displacement. Potency, µM (top dose mostly 114 µM), for the others: top-dose activity change, negative = inhibition, actives largely listed as inhibitors. 360,000 tested, 4.4% active; further: on the % scale 0 is the no-effect control and ±100 the full control effect; nearly all actives have a fitted effect of over 60% in size
#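 Compounds, titrated to a top concentration of 110 uM, were incubated 30 min at room temperature with preformed BAZ2B/acetyl-K14 H3 peptide complex (50 nM each). Proximity signal was measured by AlphaScreen after 20 min with beads.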
# JMJD2A Tudor inh: blocks the human JMJD2A Tudor domain; O75164; AlphaScreen JMJD2A-Tudor / H3K4me3 peptide binding; Potency, µM (titrated, usually from 114 µM), for inactives: at the highest dose activity change, negative = inhibition, most hits filed as inhibitors; 390,000 tested, 4.4% active; AID 504339; further: on the % scale 0 is the no-effect control and ±100 the full control effect; nearly all actives have a fitted effect of over 50% in size
# HP1b chromo inh: inhibitors of HP1-beta chromodomain binding to methylated histone tails; P83916; AlphaScreen HP1-beta / biotin-H3K9me3 peptide binding; Potency, µM (titrated, usually from 114 µM), for the others: at the top dose activity change, negative = inhibition, hits mostly inhibitors; 390,000 tested, 0.56% active; further: nearly all actives have a fitted effect of over 70% in size
# Target sequence (P83916 whole entry, looked up): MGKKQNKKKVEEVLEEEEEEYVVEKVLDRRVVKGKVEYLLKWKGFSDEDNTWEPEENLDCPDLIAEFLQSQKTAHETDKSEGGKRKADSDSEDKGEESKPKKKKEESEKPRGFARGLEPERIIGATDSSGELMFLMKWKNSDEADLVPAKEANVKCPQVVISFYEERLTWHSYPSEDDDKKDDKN
#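 AlphaScreen: HP1-beta (50 nM) preformed 30 min with biotin-H3(1-18)K9me3 peptide (50 nM) in PBS pH 7.4, 0.01% Tween-20. Compound added for 30 min at RT, then streptavidin donor/nickel chelate acceptor beads (10 ug/mL) for 30 min.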
# Starred values were filed as active, the others as inactive; ? = inconclusive; . = no result shown; ! = not confirmed by another sample; [ ] = another dose, or the depositor's remark. Only some compounds are listed: those with a hit (about 11% of all), similar ones and a draw of the others. The call rests on the fitted dose curve; in most records, active means well fitted inhibition curve with a large enough effect; inconclusive means small, poorly fitted or top-dose-only effect; inactive means no such curve, though single readings can be large or run the other way. Potency means the concentration at half of the fitted maximal effect.
SMILES,L3MBTL1 block,G9a inh,BAZ2B inh,JMJD2A Tudor inh,HP1b chromo inh
Cc1cccnc1N(C(=O)Nc1ccccc1)C1=NCC(C)(C)S1,-1%,56µM*,3%,-27%,11%
CCN(CC)c1ccc(C(=O)O)cc1,0%,-17%[59 µM],-3%,-12%,18%
CCN(CC)S(=O)(=O)c1cccc(C(=O)N/N=C/c2cccc(O)c2O)c1,-1%,0%[59 µM],8%,-27%,14%
CCOc1cc(N2CCOCC2)c(OCC)cc1NC(=O)CN1C(=O)NC(C)(c2ccc(OC)cc2)C1=O (stereo not given),.,.,.,-26%,26%
CN=c1scc(-c2ccc(OC)cc2)n1/N=C(\C)c1cccnc1,?,32µM*,32µM*,50µM*,45µM*
CCOC(=O)C1=NN(N=O)C2(CC(=O)N(c3cc(C)cc(C)c3)C2=O)C1 (stereo not given),.,4.5µM*,-9%,-34%,10%
C/C(=N/Nc1ccnc2cc(Cl)ccc12)c1ccc(O)cc1,-17%,22%[2.33 µM],45µM*,?,-13%
Cc1ccc(-n2c(=O)c3oc4ccccc4c3n(CC(=O)Nc3ccc(F)c(Cl)c3)c2=O)cc1C,.,3%[59 µM],-13%,3%,36%
O=C1CCCC(O)=C1N=Nc1ccc(Cl)c(Cl)c1,?,?,?,-18%,13%
O=[N+]([O-])c1ccccc1S(=O)(=O)N1CCN(Cc2ccc3c(c2)OCO3)CC1,-15%,10µM*,50µM*,-27%[11.4 µM],16µM*
COc1cccc(/C=C2\CCc3ccccc3C2=O)c1,59%,260%,50%,79%,87%
CN(CC(=O)Nc1cccc(F)c1)CC(=O)N1CCc2ccccc21,-2%,?,12%,-17%,35%
CN1/C(=C\C=C2/SC(=S)N(CC(=O)O)C2=O)C(C)(C)c2ccccc21,-24%,18µM*,28µM*,?,35µM*
CC(=O)c1c(C)n(-c2cccc(Cl)c2)c2ccc(O)cc12,.,35µM*,0%,-20%,8%
CCOC(=O)c1c(C)oc2c1cc(NS(=O)(=O)c1ccc(C(=O)O)cc1)c1ccccc12,.,35µM*,-29%,-21%,-22%
CCOc1ccc(N2C(=O)CS/C2=C(\C(Cl)=C(Cl)Cl)[N+](=O)[O-])cc1,.,32µM*,50µM*,5µM*,-65%
CC(=O)C1=C(O)C(=O)N(CO)C1c1ccccc1F (stereo not given),4%,56µM*,?,?,21%
COc1cccc(C(=O)N(Cc2ccc(N(C)C)cc2)Cc2ccco2)c1,.,13µM*,22µM*,40µM*,?
COc1ccc(C2=CC(c3ccccc3Cl)n3nc(-c4ccc(C)cc4)nc3N2)cc1 (stereo not given),.,?,11µM*,?,-11%
COc1ccc(/C=N/N2CCN(C3c4ccccc4-c4ccccc43)CC2)cc1OC,-8%,8%[59 µM],-35%,-22%,9%
O=c1[nH]c2ccc(NS(=O)(=O)c3ccc4ccccc4c3)cc2[nH]1,-2%,50µM*,-15%,8%,35%
COc1ccc(NC(=O)C2CCN(S(=O)(=O)c3ccc4[nH]c(=O)ccc4c3)CC2)cc1Cl,.,8%[59 µM],5%,-2%,29%[57 µM]
O=[N+]([O-])c1ccc(Sc2nnnn2-c2ccccc2)c(Cl)c1,.,50µM*,?,?,?
CC(NCc1ccc([N+](=O)[O-])cc1)C1COc2ccccc2O1 (stereo not given),.,?,50µM*,7.9µM*,?
CCCCCCn1c(-c2cccs2)n[nH]c1=S,-13%,5.6µM*,-23%,28µM*,-15%
COc1ccc(OC)c(NC(=O)CCNS(=O)(=O)c2cccc3nonc23)c1,.,?,-4%,5%,10%
CC(C)C(=O)Nc1nc2c(ncn2[C@H]2CC(O)[C@@H](CO)O2)c(=O)[nH]1 (stereo not given in full),.,.,.,8%[57.1 µM],9%[57 µM]
Cc1ccc(Nc2nc(=O)c3cccnc3s2)cc1,2%,-10%[59 µM],0%,-9%,30%
c1ccc(-c2nc3cnccn3c2Nc2ccc3c(c2)OCCO3)cc1,-12%,?,?,45µM*,?
CCOC(=O)CSc1nnc(CSc2nc(C)cc(C)n2)n1Cc1ccco1,.,?,-3%,-18%,34%

# Screening results as filed in PubChem.
